About 750 (0.34%) of roughly 220,000 compounds were called active. Cut-off read from the data, not from the text of the source: active = response below about 60% or above about 140%; inactive = in between. Shown is part of a subset that was picked to be rich in actives.
The molecules below were run against Guanine nucleotide-binding protein G(o) subunit alpha (Homo sapiens) (UniProt P09471) (assay: compounds changing RGS8 association with Galphao – biochemical, multiplexed bead flow cytometry, primary screen (AID 1423;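 note: Galphao activated as the GDP aluminium fluoride complex binding bead-coupled RGS8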)). Settings: at 10 µM, actives lie on both sides.
Guanine nucleotide-binding protein G(o) subunit alpha (Homo sapiens), sequence (P09471 whole entry, looked up): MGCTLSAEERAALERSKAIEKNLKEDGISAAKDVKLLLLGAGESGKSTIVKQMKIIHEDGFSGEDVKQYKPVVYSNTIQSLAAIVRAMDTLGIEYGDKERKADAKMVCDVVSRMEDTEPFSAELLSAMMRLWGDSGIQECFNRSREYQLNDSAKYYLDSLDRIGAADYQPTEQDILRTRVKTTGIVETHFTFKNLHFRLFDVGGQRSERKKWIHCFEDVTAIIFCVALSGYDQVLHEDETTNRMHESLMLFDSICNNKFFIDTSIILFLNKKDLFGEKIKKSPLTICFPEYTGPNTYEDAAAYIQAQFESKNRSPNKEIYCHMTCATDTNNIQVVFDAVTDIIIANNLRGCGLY

Response (percent of control binding), inactive:
O=C(Cn1nnc(N2CCCCC2)n1)c1ccc(Cl)c(Cl)c1 97.6%
Cc1c(C(=O)Nc2ccccc2Cl)oc2ccc(S(=O)(=O)N3CCC4(CC3)OCCO4)cc12 105%
CN(C)S(=O)(=O)c1cccc(-c2nn(-c3ccccc3)cc2/C=C2\SC(=S)N(CC(=O)O)C2=O)c1 99.8%
O=C(c1ccccc1)C(Cn1cncn1)C(Sc1ccccc1)c1ccccc1 (centres undefined) 92.9%
Cc1ccc(C(=O)N/C(=C/c2cccs2)C(=O)NCC2CCCO2)cc1 (centres undefined) 103%
O=C(Oc1ccccc1C(=S)N1CCCCC1)c1cc([N+](=O)[O-])cc([N+](=O)[O-])c1 95.2%
O=C(NC1CCCCC1)C1CCCN(S(=O)(=O)c2ccc(Br)s2)C1 (centres undefined) 96.9%
CC[C@H]1OC(=O)[C@H](C)[C@@H](O[C@H]2C[C@@](C)(OC)[C@@H](O)[C@H](C)O2)[C@H](C)[C@@H](O[C@@H]2O[C@H](C)C[C@H](N(C)C)[C@H]2O)[C@](C)(O)C[C@@H](C)[C@@H]2N[C@@H](COCCOC)O[C@H]([C@H]2C)[C@]1(C)O 85.8%
Cc1ccc(/C=N/NC(=O)CSc2ccccn2)o1 101%
CCc1nn(-c2cc(Oc3cccc4ccccc34)nc(-c3ccccc3)n2)c(N)c1C#N 105%
O=C(Oc1cccc(N2C(=O)C3C4c5ccccc5C(c5ccccc54)C3C2=O)c1)c1ccco1 (centres undefined) 102%
Cc1ccc(Cn2ccc(NC(=O)C3C4CCC(C4)C3C(=O)O)n2)cc1 (centres undefined) 102%
Cc1cc(NC(=O)COc2ccc(Cl)cc2Cl)n(CCC#N)n1 99.5%
Cn1cc(CCC(=O)N2CCCC(C(=O)c3ccc(C(C)(C)C)cc3)C2)cn1 (centres undefined) 98.1%
CC(=O)c1cc2c(cc1NC(=O)CN1CCCCCC1)OCO2 111%
CC(C)(C)NC(=O)NC(=O)COC(=O)Cc1c(F)cccc1Cl 99.5%
Cc1cc(=O)[nH]c(SCC(=O)Nc2ccc(Br)cc2)n1 93.2%
Cc1ccc(C)c(NC(=O)c2ccc(OC(=O)c3ccco3)cc2)c1 102%
CC(C)CCNC(=O)C1CCC(CNc2c(N3CCC(C)CC3)c(=O)c2=O)CC1 (centres undefined) 99.2%
COc1ccc(/C(O)=C2\C(=O)C(=O)N(Cc3ccco3)C2c2ccc(OC)cc2OC)cc1 (centres undefined) 98.3%
O=S(=O)(c1ccccc1)N(CC(O)CN1CCCCC1)c1ccccc1 (centres undefined) 101%
Cc1ccc(C(=O)NCC(=O)O)s1 102%
Cc1ccc(NC(=O)NCC(c2cccnc2)N2CCOCC2)cc1 (centres undefined) 103%
COC(=O)Nc1ncc(CN2CCCCC2)s1 111%
O=C(CCc1ccccc1)Nc1ccc(NC(=O)C2CCCCC2)nc1 105%
Cn1c(=NC(=O)c2ccco2)sc2cccc(F)c21 103%
Cn1cc(-c2ccccc2)cc(C#N)c1=O 103%
N=C1C(=O)OCC1c1ccccc1NC(=O)CN1CCCCC1 (centres undefined) 100%
COc1cc(OC)nc(NC(=O)CCl)n1 100%
CCOC(=O)NNc1cc(C(F)(F)F)ccn1 133%
O=C(Cc1c[nH]c2ccccc12)OCCOC(=O)Cc1c[nH]c2ccccc12 101%
Cc1nnc(-c2ccc(Oc3ccc(C)c(C)c3)c([N+](=O)[O-])c2)o1 99.2%
Cc1cc(C)cc(N(C(C)C(=O)Nc2c(C)n(C)n(-c3ccccc3)c2=O)S(C)(=O)=O)c1 (centres undefined) 104%
C[C@H](NC(=O)c1ccccc1Cl)C(=O)OCCOc1cccc(Cl)c1 105%
Cc1ccccc1Cn1nc(C)c(NC(=O)C(F)(F)F)c1C 106%
CCOC(=O)c1c(/N=C/C2C(=O)CC(C)(C)CC2=O)sc(C)c1C 113%
CN1CCN(C2=NCCO2)CC1 100%
CCN(CC)CCNCC(=O)Nc1ccc(Oc2ccccc2)cc1 99.5%
COc1ccc(CNCCCO)cc1OC 108%
COc1cc(C2C(C(=O)c3ccc(C)o3)=C(O)C(=O)N2CCc2ccccc2)ccc1O (centres undefined) 101%
Clc1ccc(Nc2ncnc3c2nnn3Cc2ccccc2)cc1 99.3%
COc1cc(C(=O)NCc2ccc(-n3cccc3)cc2)cc(OC)c1OC 103%
CC(=O)NC1C(OCc2ccccc2)OC(COC(C)=O)C(OC(C)=O)C1OC(C)=O (centres undefined) 105%
Cc1ccc(S(=O)(=O)N2CCOCC2)cc1C(=O)NC(=S)N(Cc1ccccc1)C(C)C 96.3%
COc1ccc(C(=O)NNC(=O)c2cc(C)[nH]n2)cc1 121%
COc1ccc(C2=NOC(COC(=O)c3ccc4ccccc4n3)C2)cc1 (centres undefined) 101%
Cc1ccc(S(=O)(=O)N2CCC(C(=O)N[C@@H](C)C(=O)NCc3ccco3)CC2)cc1 103%

Response (percent of control binding), active:
NC(=O)CSc1c[nH]c2ccccc12 27.5%
CCn1c(CSCc2c(Cl)cccc2Cl)n[nH]c1=S 55.5%
Oc1ccc(-c2onc3ccc(Cl)cc23)cc1 144% [activator]
CCOc1ccccc1NC(=O)c1cc(S(=O)(=O)N2CCC3(CC2)OCCO3)ccc1F 33%
CCC(=O)N1CCC(C(N)=O)(N2CCCCC2)CC1 163% [activator]
Cc1ccc(OCC(O)CN2CCN(CC(O)COc3ccc(C)cc3Cl)CC2)c(Cl)c1 (centres undefined) 165% [activator]
CCCC(=O)N=c1sc2cccc(F)c2n1C 37.2%
